Lassa entry inh: Lassa virus entry inhibition. Lassa virus pseudotype entry inhibition, cell reporter. Potency, µM (highest dose often 37.9 µM), without a hit: at the highest dose activity change, negative = inhibition, usual class: inhibitors. actives 1.2% (n = 300,000). AID 540256; calls by dose curve; tested in HEK293 cells; also: nearly all actives have a fitted effect of over 50% in size
Sm TGR inh: inhibitors of Schistosoma mansoni thioredoxin glutathione reductase. Q962Y6. purified TGR, DTNB reduction, TNB absorbance 405 nm. Potency, µM (series often up to 114 µM), for inactives: top-dose activity change, negative = inhibition, usual class: inhibitors. actives 3% (n = 360,000); also: nearly all actives have a fitted effect of over 60% in size
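TGR 20 nM + NADPH 100 uM (dispensed conc.), cpd preinc 15 min RT; start with NADPH (500 uM addition) then DTNB (15 mM addition). Kinetic TNB absorbance, 405 nm filter. Four-parameter Hill fit across titration.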
HCV inh: HCV inhibition. actives 3.4% (n = 340,000). Huh7.5.1 HCVcc-Cre infection, luciferase reporter, 44 h. Potency, µM (series often up to 41.8 µM), for the others: at the top dose activity change, negative = inhibition, usual class: inhibitors
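Infectious HCV cell culture screen: compound-treated cells (1,000/well, pre-plated 4 h) are infected with HCVcc-Cre at roughly 0.5 moi and grown 44 h. Infection is quantified by luciferase signal after 15 min substrate incubation at room temperature.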
RE007 growth inh: less growth of the S. pombe RE007 Vpr strain | S. pombe RE007 Vpr strain, BacTiter-Glo ATP luminescence, 24 h | AID 651644 | Potency, µM (highest dose often 92.2 µM), for the others: at the top dose activity change, negative = less growth, hits mostly inhibitors | actives 0.21% (n = 360,000); active = well fitted falling curve with a large enough effect; inconclusive = small, poorly fitted or top-dose-only effect; inactive = no such curve, though single readings can be large or run the other way; also: nearly all actives have a fitted effect of over 50% in size
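Fission yeast RE007 carrying one integrated HIV-1 vpr copy, seeded at OD 0.01 in PMG+AL medium with 23 nL pinned compound. Grown 24 h at 30 degrees; viability read by BacTiter-Glo luminescence after 5 min.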
FMDV inh: blocks foot and mouth disease virus; actives 1.2% (n = 410,000); FMDV antiviral cell-based qHTS; Potency, µM (series often up to 57.9 µM), for inactives: at the highest dose activity change, negative = inhibition, hits mostly inhibitors; calls by dose curve; tested in HEK293T cells; also: read-out not given here; nearly all actives have a fitted effect of over 45% in size
Marburg entry inh: blocks Marburg virus binding to or entry into cells; Marburg virus pseudotyped entry inhibition, cell reporter; Potency, µM (highest dose often 37.8 µM), for the others: at the top dose activity change, negative = inhibition, actives largely listed as inhibitors; actives 1.8% (n = 300,000); AID 540276; calls by dose curve; tested in HEK293 cells
Numbers without * were called inactive; ? = inconclusive; nt = no result given; [ ] = remark or other dose. Rows were chosen to be rich in hits. Some 7.2% of all compounds tested hit in one or more screens of this group. Unless noted, calls follow the shape of the dose curve; as a rule, active = well fitted curve in the direction sought with a large enough effect; inconclusive = small, poorly fitted or top-dose-only effect, or another doubt; inactive = no such curve, though single readings can be large; an effect the other way counts as inactive or inconclusive. % is scaled to controls: 0 for no effect and ±100 for the full control effect; potency is read from the fitted curve at half-maximal effect.

SMILES	Lassa entry inh	Sm TGR inh	HCV inh	RE007 growth inh	FMDV inh	Marburg entry inh
Cc1cc2ncn(-c3ncccc3[N+](=O)[O-])c2cc1C	1.1%	44.7µM*	21.1%	-9.7%	-4.4%	-0.5%[46.1 µM]
C#CCN(C[C@@H]1[C@@H](OC(=O)NCCCCCC)[C@@H](OC(=O)NCCCCCC)Cn2c(=O)ccc(=O)n21)S(=O)(=O)c1ccc(C)cc1	nt	nt	nt	-2.5%	12.6µM*	nt
O=C1CN(S(=O)(=O)c2cccc(Cl)c2Cl)c2ccccc2N1	17.5%[46.1 µM]	-6.4%	-0.2%	-13.8%	0.4%	-2.1%[46.1 µM]
O=c1c(-c2ccco2)[n+]([O-])c2ccccc2n1OCc1ccccn1	0.7%	17.8µM*	-7.7%	-12.8%	3.7%	29.0%
O=C(NCCc1ccccn1)C1CC12CCN(C(=O)c1c(F)cccc1Cl)CC2 (configuration not stated)	nt	nt	nt	nt	5.2%	nt
CC1(c2ccccc2)CC(C)(C)N(C(=O)c2ccccc2Cl)c2ccccc21 (configuration not stated)	-0.8%[46.1 µM]	0.0%	nt	nt	28.2µM*	20.2%[46.1 µM]
COc1ccc2c(c1)c1nnc(SC)nc1n2C	12.2%	-24.5%	8.2%	-16.3%	32.2%	30.8%
C=CCc1c(C)c(C#N)c2nc3ccccc3n2c1N1CCCCC1	-3.6%[46.1 µM]	-12.6%	?	-7.6%	?	13.8%[46.1 µM]
Cc1ccc(C(=O)c2ccccc2C(=O)OCC(=O)Nc2cccc([N+](=O)[O-])c2)cc1	-25.0%	4.4%	-9.2%	3.0%	-4.8%	?
O=C(CCSCc1ccccc1Cl)NCCc1ccccc1	12.3%[46.1 µM]	1.6%	nt	nt	7.7%	nt
CN1CCCC(CN2c3ccccc3Sc3ccccc32)C1 (configuration not stated)	nt	-2.0%	?	0.2%[18.4 µM]	0.0%	nt
COc1ccc(CCn2c(=N)c(C(=O)NCc3ccco3)cc3c(=O)n4ccccc4nc32)cc1	-25.6%[14.3 µM]	0.0%	nt	7.4%	-1.9%	20.6µM*
COc1ccc(CN2CCCC(CO)(Cc3ccc(F)cc3F)C2)cc1 (configuration not stated)	-41.5%[46.1 µM]	-0.1%	0.9%	-3.0%	-4.1%	10µM*
N#CCCn1c(=O)c(-c2ccccc2)nc2cnc(N3CCNCC3)nc21	nt	nt	nt	nt	-11.0%	nt
CCC(=O)N(CC)c1nc(-c2cc(OC)ccc2OC)cs1	-9.9%	2.7%	?	6.9%	nt	-37.0%
CCOC(=O)C1CCN(C(c2ccc(SC)cc2)c2c(O)cc(C)n(Cc3ccco3)c2=O)CC1 (configuration not stated)	-28.2%[46.1 µM]	5.01µM*	nt	nt	-28.4%	nt
O=C1CCN(CCc2ccccc2)CCN1[C@H](CSc1ccc(Br)cc1)c1ccccc1	nt	?	25.3%	3.0%	15.4%	nt
CC1CCCN(S(=O)(=O)c2cc(C(=O)NCc3ccco3)ccc2Cl)C1 (configuration not stated)	nt	nt	?	15.3%	2.8%	nt
O=C(O)CCc1ccc(-c2cccs2)o1	16.4%	0.708µM*	6.7%	?	nt	7.2%
COC(=O)c1sc(S(=O)(=O)N2CCCCC2)c(C(=O)OC)c1C	23.1%	-22.7%	-3.3%	-2.2%	-13.3%	12.6%
CCOc1ccccc1C(=O)Nc1nnc(C(C)C)s1	nt	-4.5%	12.6µM*	-19.9%	2.1%	nt
NC(=O)COc1ccccc1C1=NO[C@@](CC(=O)O)(C(=O)Nc2ccc3c(c2)OCCO3)C1	nt	17.8µM*	-0.6%	2.6%	-10.5%	nt
O=C(NC(=S)Nc1cccc(Cl)c1N1CCOCC1)c1cccs1	nt	-20.3%	?	-19.1%	-35.1%	nt
CC(C)(C)c1ccc(/C=N/NC(=O)Cc2c[nH]c3ccccc23)cc1	?	-3.4%	?	-1.6%	-10.3%	14.6µM*
COc1ccc(OC)c(CNC(=O)C2CCN(S(=O)(=O)N3CCCC3)CC2)c1	-2.9%	79.4µM*	0.2%	3.9%	nt	3.1%
SMILES	Lassa entry inh	Sm TGR inh	HCV inh	RE007 growth inh	FMDV inh	Marburg entry inh
Cc1cccc(OCCNc2cc(N3CCN(C)CC3)ccc2[N+](=O)[O-])c1	?	-5.7%	?	-8.2%	15.9%	?
Cc1nc(Nc2ccc(C(=O)O)cc2)sc1-c1ccccc1	?	-1.0%	20.8%	7.4%	7.08µM*	?
CC(C)C(NS(=O)(=O)c1c(Cl)cccc1Cl)C(=O)OCC(=O)c1c[nH]c2ccccc12 (configuration not stated)	?	3.6%	?	-0.5%	-24.8%	?
CC(=O)C1=C(C)N(Cc2ccccc2)C(=O)N[C@H]1c1ccc(Br)cc1	nt	nt	nt	nt	nt	-0.3%[14.2 µM]
O=C(c1ccccc1)c1ccc(NCCCn2ccnc2)c([N+](=O)[O-])c1	?	-4.7%	35.5µM*	-11.0%	9.9%	?
O=C(O)c1cccc(Cn2c(Cl)c(/C=N/NC(=O)c3ccccc3)sc2=O)c1	-9.6%	56.2µM*	0.0%	-11.3%	-12.0%	8.8%
COc1cc2ccccc2cc1C(=O)N1CCN(c2nc3c(F)cccc3s2)CC1	?	9.7%	nt	nt	-19.4%	nt
COc1ccc(Cl)cc1C(=O)Nc1nc2ccccc2[nH]1	?	-0.7%	-13.1%	-4.5%	11.2µM*	?

Screening data: PubChem, National Center for Advancing Translational Sciences (NCATS)
